# Measured values reported in PubChem BioAssay (NCATS).
# Records with an inconclusive call do not appear. Active and inactive are the calls of the source. Unless noted, calls follow the shape of the dose curve; as a rule, active = well fitted inhibition curve with a large enough effect; inconclusive = small, poorly fitted or top-dose-only effect; inactive = flat fitted curve, though single readings scatter.
# Tests used:
# [1] = qHTS profiling for inhibitors of Plasmodium falciparum proliferation (AID 504749); also: nearly all actives have a fitted effect of over 60% in size;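 as to activity, negative = inhibition: 0% = DMSO vehicle and full inhibition = artemisinin control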; conditions: P. falciparum in erythrocytes, SYBR Green DNA, 72 h
# In short: (§1)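 Fluorescence of SYBR Green-bound parasite DNA, read at 485/535 nm, served as the growth measure. Infected erythrocytes were cultured with compound 72 h; artemisinin (0.29 uM) and DMSO wells defined the normalization range.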
# 3D7 = assay: as above; conditions: P. falciparum in erythrocytes, SYBR Green DNA, 72 h; series mostly up to 28.7 µM
# In short: as §1
# [2] = qHTS drug screen for cell cycle checkpoint inhibitors in PARPi-resistant BRCA-mutant ovarian cancer cell lines. (AID 1963452; calls by dose curve); conditions: PEO1/OlaR viability, CellTiter-Glo luminescence, 96 h; for Z-AUC: stronger effect = lower value
# In short: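 PEO1, PEO4 and PEO1/OlaR ovarian cancer cells, 600 per well, exposed 96 h at 37C to a dilution series. Viability read by CellTiter-Glo luminescence, normalized to DMSO and empty wells; activity summarized as Z-AUC.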
# 7G8 = assay: qHTS profiling for inhibitors of Plasmodium falciparum proliferation (AID 504749); also: nearly all actives have a fitted effect of over 60% in size;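 as to activity, negative = inhibition: 0% = DMSO vehicle and full inhibition = artemisinin control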; conditions: P. falciparum in erythrocytes, SYBR Green DNA, 72 h; series mostly up to 28.7 µM
# In short: as §1
# AA1029 = assay: as above; conditions: P. falciparum in erythrocytes, SYBR Green DNA, 72 h; series mostly up to 28.7 µM
# In short: as §1
# AS120 = assay: as above; conditions: P. falciparum in erythrocytes, SYBR Green DNA, 72 h; series mostly up to 28.7 µM
# In short: as §1
# [3] = at 12.8 µM (top of the series), parasite line A
# [4] = at 12.8 µM (top of the series), parasite line B
# [5] = measured here: PEO1 parental Z-AUC
# [6] = at 28.7 µM (top of the series), parasite line A
# [7] = at 28.7 µM (top of the series), parasite line B
# Potency is read from the fitted curve at half-maximal effect.
structure (smiles),measurement,setting,value
CCN(CCCc1ccccc1)CCCc1ccccc1,"activity, negative = inhibition",[1]; [3],-8.39% (inactive)
same,"activity, negative = inhibition",[1]; [4],-11% (inactive)
same,Potency,3D7,inactive
CC(C)N=C(N)/N=C(\N)Nc1ccc(Cl)cc1,Potency,[1]; parasite line A,1120 nM (active)
same,Potency,[1]; parasite line B,1580 nM (active)
O=c1[nH]c(=O)n([C@H]2C[C@H](O)[C@@H](CO)O2)cc1C(F)(F)F,Z-AUC,[2],-0.642 (inactive)
same,Z-AUC,[2]; [5],-0.928
same,Z-AUC,[2]; measured here: PEO4 Z-AUC,-0.403
COc1cc(NS(C)(=O)=O)ccc1Nc1c2ccccc2nc2ccccc12,Z-AUC,[2],-0.779 (inactive)
same,Z-AUC,[2]; [5],-1.77
same,Z-AUC,[2]; measured here: PEO4 Z-AUC,-0.818
same,Potency,[1]; parasite line A,2000 nM (active)
same,Potency,[1]; parasite line B,3160 nM (active)
same,Potency,3D7,2000 nM (active)
same,Potency,7G8,1260 nM (active)
same,Potency,AA1029,3550 nM (active)
same,Potency,AS120,2240 nM (active)
CN(C(=O)CN(CCO)CC(=O)N(C)C(C)(C)Cc1ccccc1)C(C)(C)Cc1ccccc1,"activity, negative = inhibition",[1]; [3],4.12% (inactive)
same,"activity, negative = inhibition",[1]; [4],-5.35% (inactive)
same,Potency,3D7,inactive
same,Potency,7G8,3160 nM (active)
same,Potency,AA1029,inactive
COc1cc2c(cc1O)CC[C@@H]1[C@@H]2CC[C@]2(C)[C@@H](O)CC[C@@H]12,Z-AUC,[2],0.212 (inactive)
same,Z-AUC,[2]; [5],-0.545
same,Z-AUC,[2]; measured here: PEO4 Z-AUC,-0.454
CC[C@H](C)C(=O)O[C@H]1CCC=C2C=C[C@H](C)[C@H](CC[C@@H]3C[C@@H](O)CC(=O)O3)[C@H]21,Z-AUC,[2],1.25 (inactive)
same,Z-AUC,[2]; [5],1.13
same,Z-AUC,[2]; measured here: PEO4 Z-AUC,1.15
CCCCCCc1ccc(O)cc1O,"activity, negative = inhibition",[1]; [6],6.34% (inactive)
same,"activity, negative = inhibition",[1]; [7],12.1% (inactive)
same,Potency,3D7,inactive
same,Potency,7G8,inactive
same,Potency,AA1029,inactive
same,Potency,AS120,inactive
Oc1ccc(Cl)cc1Sc1cc(Cl)ccc1O,"activity, negative = inhibition",[1]; [6],0.98% (inactive)
same,"activity, negative = inhibition",[1]; [7],-24.8% (inactive)
same,Potency,3D7,inactive
same,Potency,7G8,12600 nM (active)
same,Potency,AA1029,inactive
CC(=O)OCC(=O)[C@@]12N=C(C)O[C@@H]1C[C@H]1[C@@H]3CCC4=CC(=O)C=C[C@]4(C)[C@H]3[C@@H](O)C[C@@]12C,Z-AUC,[2],0.653 (inactive)
same,Z-AUC,[2]; [5],1.08
same,Z-AUC,[2]; measured here: PEO4 Z-AUC,0.153
COc1cccc2c1C(=O)c1c(O)c3c(c(O)c1C2=O)C[C@@](O)(C(C)=O)C[C@@H]3O[C@H]1C[C@H](N)[C@H](O)[C@H](C)O1,Potency,[2],174 nM (active)
same,Z-AUC,[2]; [5],-2.1
same,Z-AUC,[2]; measured here: PEO4 Z-AUC,-2.06
same,Potency,[1]; parasite line A,3550 nM (active)
same,Potency,[1]; parasite line B,7080 nM (active)
same,Potency,3D7,2000 nM (active)
same,Potency,7G8,1260 nM (active)
same,Potency,AA1029,4470 nM (active)
same,Potency,AS120,3980 nM (active)
